# This is a sample that favours compounds with a hit; in the whole collection about 3.5% have one here.
# TEAD-YAP block = TEAD-YAP interaction inhibition, primary screen, TEAD-YAP interaction inhibitor project, luminescence, HEK-TIYL cells; TEAD-Gal4/YAP UAS-luciferase luminescence; inhibition, % at 9.12 µM; hit rate 1.4% among 640,000; in the data active means inhibition above about 32%;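 further: 0% = median of test compound wells and 100% = reference inhibitor wells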
# FBW7 activator = FBW7 E3 ligase activators, primary screen, biochemical, AlphaScreen, human; normalized activity (activation), % at 26.1 µM; hit rate 0.13% among 650,000; AID 1259310, 2017; F-box/WD repeat-containing protein 7 (Homo sapiens), Q969H0; AlphaScreen FBW7–phospho-cyclin E peptide binding, activator screen; in the data active means normalized activity above about 1.9%;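 further: purified mutant Fbw7 with reduced substrate affinity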
# MITF primary = MITF inhibitors, primary screen, biochemical, AlphaScreen, human | Microphthalmia-associated transcription factor (Homo sapiens), O75030 | AlphaScreen MITF homodimerization, bead proximity signal | inhibition, % at 2.6 µM | hit rate 0.91% among 650,000 | AID 1259374, 2018; in the data active means inhibition above about 50%;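 further: 0% = vehicle wells with protein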
# GPR151 activ = activators of human GPR151, primary screen, cell-based, PathHunter beta-arrestin, luminescence | G-protein coupled receptor 151 (Homo sapiens), Q8TDV0 | PathHunter beta-arrestin GPR151 cells | activation, % at 11.2 µM | hit rate 1% among 650,000 | AID 1508602, 2020; in the data active means activation above about 4.9%;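 further: 0% = median of compound wells and 100% = cells with positive control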
# GPR151 confirm = GPR151 activators, triplicate retest, confirmation, cell-based, PathHunter beta-arrestin, luminescence | shares compounds with GPR151 activ | GPR151 PathHunter beta-arrestin cells, 90 min; % of EA-reagent control over plate median | activation, % at 11.2 µM | 6,700 tested, under 10 active | AID 1508609, 2020;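 active means mean percent activation across replicates above the confirmation screen cutoff of 4.91%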
# GPR119 ag = GPR119 activators in beta-arrestin cells, counter-screen for GPR151 activator project, cell-based, PathHunter beta-arrestin, luminescence, triplicate; shares compounds with GPR151 activ; 90 min; 0 = compound-well median, 100 = enzyme-acceptor control; activation, % at 11.2 µM; hit rate 0.3% among 6,700;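 active means mean percent activation in the counterscreen above 29.09%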;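 further: counterscreen on off-target GPR119 to flag nonselective hits from the GPR151 activator screen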
# Target sequence (Q8TDV5 whole entry, looked up): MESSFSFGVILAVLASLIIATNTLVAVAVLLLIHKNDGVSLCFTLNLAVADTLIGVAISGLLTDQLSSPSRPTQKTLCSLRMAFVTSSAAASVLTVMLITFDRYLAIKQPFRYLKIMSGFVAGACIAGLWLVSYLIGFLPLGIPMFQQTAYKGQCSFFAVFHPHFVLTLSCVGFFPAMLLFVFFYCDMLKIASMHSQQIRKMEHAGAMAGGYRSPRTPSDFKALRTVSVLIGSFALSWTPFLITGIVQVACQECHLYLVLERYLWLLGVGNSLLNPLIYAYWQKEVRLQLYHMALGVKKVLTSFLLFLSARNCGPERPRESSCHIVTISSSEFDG
# * = called active by the depositor; / = no result given; ! = a repeat was not active.
SMILES,TEAD-YAP block,FBW7 activator,MITF primary,GPR151 activ,GPR151 confirm,GPR119 ag
COc1ccc(OC)c(CN2CCN(c3nnnn3-c3ccccc3)CC2)c1,4.7,-0.1,5.0,0.2,/,/
Cc1ccc(Cl)cc1N1CCN(C(=O)c2ccc(=O)[nH]c2)CC1,11.5,0.2,13.1,2.8,/,/
Cc1nnc(-c2ccccc2)c(=O)n1/N=C/c1ccc2c(c1)OCO2,-6.2,0.0,-8.6,8.1*,0.4,8.2
CCN(CC)C(=O)C1CCCN(c2nc(NC3CC3)c3ncn(C4CCCCC4)c3n2)C1 (configuration not stated),28.5,-0.3,-0.7,1.9,/,/
CC(=O)c1cccc(NC(=O)N2CCCC2C(=O)Nc2cccc(C)c2)c1 (configuration not stated),-6.4,-0.1,-3.2,14.5*,0.3,14.0
COc1ccccc1Nc1nc(N)nc(CN2CCN(c3cccc(Cl)c3)CC2)n1,4.5,0.1,8.1,-2.2,/,/
CC1CN(C(=O)N2CCC(C(=O)O)CC2)c2ccccc2S1 (configuration not stated),-13.1,-0.2,0.8,-0.7,/,/
COc1ccc(C(C)=O)cc1CSc1nc2ccccc2c(=O)n1NC(=O)c1ccccc1,-14.9,-0.1,7.2,-1.3,/,/
COC(=O)c1[nH]ncc1Br,2.7,0.0,7.9,6.1*,-0.2,-13.8
CCOc1ccc2[nH]c(C)c(CN(C)C)c(=O)c2c1,-4.1,-0.1,-1.3,6.8*,0.3,4.1
c1ccc(Nc2ccnc(N3CCc4ccccc4C3)n2)cc1,-47.0,0.0,-1.1,-1.4,/,/
COc1ccc(OCC#CCNC(C)(C)C)cc1,4.8,-0.4,8.6,8.7*,0.9,-6.5
CCC1CCCCN1S(=O)(=O)c1ccc(C(=O)Nc2nccs2)cc1 (configuration not stated),-1.4,0.4,-4.0,5.1*,-0.2,1.6
CN(C)c1ccc(/C=N/NC(=O)c2ccccc2I)cc1,-7.8,-0.1,-9.1,1.7,/,/
Cc1cccc(C(=O)N2CC(C)CC(C)C2)c1 (configuration not stated),6.0,0.2,8.9,5.6*,0.8,12.4
O=C(OCCN1CCOCC1)c1cccc(Br)c1,-28.5,0.3,-2.9,8.3*,-1.2,-11.5
O=C1[C@H]2[C@H]3[C@H](O)[C@H](O)C/C(=N\OCc4ccccc4)[C@@H]3CC[C@H]2C(=O)N1c1ccc(F)cc1F,/,0.0,10.5,0.4,/,/
O=C(CNc1n[nH]c(=O)[nH]c1=O)N/N=C/c1ccccc1,-0.5,0.0,1.2,8.1*,0.8,11.1
CN(C)c1ccc(C(=NO)c2ccc(N(C)C)cc2)cc1,21.0,-0.2,7.7,-0.1,/,/
c1ccc(CNc2cc(Nc3ccncc3)ncn2)cc1,-1.5,-0.1,-5.3,5.4*,-0.1,1.5
CCCCCCOc1ccc(/C=N/n2cnnc2)cc1,9.3,-0.1,5.6,6.8*,0.4,-2.9
O=C1c2cccc(N3CCN(C4Cc5ccccc5C4)CC3)c2C(=O)N1CCn1cccn1,-2.8,0.1,8.4,-0.9,/,/
COc1ccc(O)c(C2NC(C)(C(=O)O)C3C(=O)N(c4ccccc4OC)C(=O)C23)c1 (configuration not stated),-6.7,-0.1,0.4,5.1*,1.3,4.4
Cc1[nH]c2ccccc2c1C(=O)CSc1nc(N)cc(=O)[nH]1,9.6,0.0,5.8,5.8*,0.0,7.1
Cc1cc(NC(=O)C2CC2)n(-c2nc3ccccc3[nH]2)n1,28.7,-0.1,-0.8,9.1*,-0.2,-5.2
SMILES,TEAD-YAP block,FBW7 activator,MITF primary,GPR151 activ,GPR151 confirm,GPR119 ag
CCCC1=NN2C(=N)/C(=C/c3ccc(OC(C)c4ccccc4)c(OC)c3)C(=O)N=C2S1 (configuration not stated),-4.2,0.6,19.7,-1.0,/,/
Cc1cc(C)c2cc(C#N)c(NCCCn3ccnc3)nc2c1,-7.4,-0.1,-5.0,-0.1,/,/
COc1ccc(-n2nc3cc(C)c(NC(=O)c4cccs4)cc3n2)cc1,-51.8,0.4,-7.7,5.1*,0.3,10.5
COc1cc(-c2c(C#N)c(N)nc3sc(C#N)c(N)c23)cc(OC)c1OC,-14.0,0.0,1.2,11.5*,-0.3,2.9
CC1=CC2=NC(=O)/C(=C\c3ccc(-c4ccccc4Cl)o3)C(=N)N2O1,2.7,0.1,7.7,0.6,/,/
Cc1ccc(NC(=O)c2cnc(N3CCN(c4ccccn4)CC3)c3ccccc23)cc1F,12.3,0.1,2.2,10.3*,-0.7,-14.2
Cc1c(C(=O)CSc2ccc(F)cc2F)sc2ncnn12,-7.6,0.0,10.3,5.9*,0.2,7.0
Cc1sc(NC(=O)COc2ccccc2)c(C(N)=O)c1C,-73.9,0.2,24.5,1.3,/,/
OCCCNc1ccc2ncc(-c3ccc(F)c(Cl)c3)n2n1,-3.1,0.2,-11.0,1.6,/,/
CCOC(=O)c1sc(=NC(=O)c2cccc3ccccc23)n(C)c1C,4.7,0.0,3.1,7.8*,0.2,6.0
O=[N+]([O-])c1ccc2nonc2c1N(Cc1ccccc1)c1ccccc1,8.6,-0.6,50.1,1.2,/,/
COc1ccc(CC(=O)Nc2ccc(Cl)cc2C(=O)O)cc1,0.7,0.1,2.7,-2.1,/,/
O=CNC(c1ccccc1)c1ccc(Cl)cc1Cl (configuration not stated),5.6,-0.1,-36.0,9.9*,-1.1,-8.7
CCN=C1SC(CC(=O)Nc2sc(C)c(C)c2C(=O)OC)C(=O)N1CC (configuration not stated),2.9,-0.2,-9.6,6.0*!,2.2,7.0
O=C(NCc1ccccc1)c1ccc(CN2CCC(Cc3ccccc3)CC2)cc1,3.4,0.0,3.6,-1.0,/,/
CCCN1C(=O)C(O)(CC(=O)c2ccccc2O)c2ccccc21 (configuration not stated),6.2,-0.1,-0.5,10.8*,0.2,0.2
CC(=O)c1c(C)[nH]c(C(=O)COC(=O)CCCN2C(=O)c3ccccc3C2=O)c1C,6.2,-0.1,7.1,0.4,/,/
COc1ccc(-c2nc(NCCO)c3ncn(C4CCCCC4)c3n2)cc1,-4.0,0.3,12.2,6.0*,0.8,-4.2

# Bioassay records: PubChem, The Scripps Research Institute Molecular Screening Center
